Compound activity as filed in PubChem.
CSC inhib = blocks cancer stem cells. cancer stem cell-like cells viability, luminescence. inhibition, % at 7.5 µM. hit rate 1.1% among 300,000. AID 2717; in the data active means inhibition above about 75%; inconclusive means no clear call, values can overlap the other calls; tested in HMLE shEcad cells
PP5 inh = PP5 (human) phosphatase inhibition | P53041 | purified PP5c, OMFP substrate fluorescence | inhibition, % at 6.7 µM | hit rate 0.18% among 320,000;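 active means inhibition above the campaign's mean inhibition across all tested compounds plus 3 SD, cut at about 9.5% in these data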
ALR inh = blocks human ALR sulfhydryl oxidase activity; hit rate 3.8% among 290,000; purified ALR, DTT oxidation, H2O2 HRP-luminol luminescence; P55789; inhibition, % (no concentration beside the values);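 active means mean replicate inhibition above about 79%, with every replicate also reaching it, limit read from the data; inconclusive means only one of the two criteria met; inactive means mean below limit and not every replicate reaching it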
Target sequence (P55789 whole entry, looked up): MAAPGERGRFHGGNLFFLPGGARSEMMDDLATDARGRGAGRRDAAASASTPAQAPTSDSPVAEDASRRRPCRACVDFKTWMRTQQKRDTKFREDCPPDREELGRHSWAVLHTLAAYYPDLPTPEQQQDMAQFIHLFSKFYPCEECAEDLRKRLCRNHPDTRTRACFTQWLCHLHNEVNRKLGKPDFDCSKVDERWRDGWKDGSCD
PP1 inh = counter-screen for PP5 inhibitors: inhibitors of human PP1-alpha. hit rate 0.9% among 320,000. AID 2235. purified PP1alpha, OMFP fluorescence. P62136. inhibition, % at 6.7 µM;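 active means inhibition above the mean inhibition of all tested compounds plus 3 SD, computed separately for each screening campaign, cut at about 15% in these data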
Calb FLC = C. albicans growth modulation with fluconazole. hit rate 0.57% among 300,000. C. albicans CaCi-2 (fluconazole-resistant clinical isolate) + fluconazole, Alamar Blue growth, 48 h. growth inhibition, % (test concentration not listed). AID 1979;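 active means growth inhibition above about 58% in most replicates, limit read from the data, passing the limit was not always enough; inconclusive means exactly half the replicates above a set limit; inactive means most replicates below a set limit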;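 further: all wells also contain fluconazole at 8 µg/ml as a sub-toxic cotreatment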
A number is an active result. A selection: hits, their analogues and other compounds. The true share with any hit is near 5.4%.

What do the screens show for `O=C(O)c1cc(O)ccc1NC(=O)C(c1ccccc1)c1ccccc1`?
CSC inhib: inconclusive; PP5 inh: inactive; ALR inh: 95; PP1 inh: inactive; Calb FLC: inactive

How did Cc1n[nH]c(C)c1Sc1ccccc1N do in these assays?
CSC inhib: inactive; PP5 inh: inactive; ALR inh: 96; PP1 inh: inactive; Calb FLC: inactive

What do the screens show for `COc1ccc(C(=O)OCC(=O)c2c[nH]c3ccccc23)c(OC)c1`?
CSC inhib: inactive

How did Cn1nnnc1SCC(=O)Nc1ccc2c(c1)OCCO2 do in these assays?
CSC inhib: inactive; PP5 inh: inactive; ALR inh: inactive; PP1 inh: inactive; Calb FLC: inactive

Results for CCCCN(C(=O)c1ccc(N2CCCC2=O)cc1)c1c(N)n(CC(C)C)c(=O)[nH]c1=O ?
PP5 inh: inactive; ALR inh: inactive; PP1 inh: inactive

How did Cc1cccc(NC(=O)C(C)Oc2ccccc2C)n1 (stereo not drawn) do in these assays?
CSC inhib: inactive; PP5 inh: inactive; ALR inh: inactive; PP1 inh: inactive; Calb FLC: inactive

How did COCCNC(=O)Cn1nc(-c2ccccc2OC)ccc1=O do in these assays?
CSC inhib: inactive; PP5 inh: inactive; ALR inh: inactive; PP1 inh: inactive; Calb FLC: inactive

What do the screens show for `COc1cc(/C=N/NC(=O)c2ccc(NC(=O)C3CCCCC3)cc2)ccc1O`?
CSC inhib: inactive; ALR inh: inactive; Calb FLC: inactive

What do the screens show for `COc1ccc(-n2cnc3cc(N)ccc32)cc1`?
CSC inhib: inactive; PP5 inh: inactive; ALR inh: 98.8; PP1 inh: inactive; Calb FLC: inactive

How did Cc1noc(C)c1CSc1ccc(Br)cc1 do in these assays?
CSC inhib: inactive; PP5 inh: inactive; ALR inh: inactive; PP1 inh: inactive; Calb FLC: inactive

What do the screens show for `N#Cc1c(NC(=O)c2cccc(S(=O)(=O)Nc3ccc(C(=O)O)cc3)c2)sc2c1CCCC2`?
CSC inhib: inactive; PP5 inh: inactive; ALR inh: 89; PP1 inh: inactive; Calb FLC: inactive

How did COc1cccc(C(=O)Nc2nnc(S(=O)(=O)N(C)Cc3ccc(F)cc3)s2)c1 do in these assays?
CSC inhib: inactive; PP5 inh: inactive; ALR inh: 84; PP1 inh: inactive; Calb FLC: inactive

How did CCc1nnc(NC(=O)c2cc(S(=O)(=O)N3CCOCC3)ccc2N2CCCCC2)s1 do in these assays?
Calb FLC: inactive

What do the screens show for `Oc1ccc(CCc2n[nH]c(=S)n2-c2ccc(F)cc2)cc1`?
CSC inhib: inactive; PP5 inh: inactive; ALR inh: 81; PP1 inh: inactive; Calb FLC: inactive

Results for Cc1ccc(NC(=O)c2ccc3c(c2)N(CC(=O)N2CCCCC2)C(=O)C(C)(C)O3)cc1 ?
CSC inhib: inactive; PP5 inh: inactive; ALR inh: inactive; PP1 inh: inactive; Calb FLC: inactive

How did O=C(NCC(c1cccnc1)N1CCN(c2ccc(F)cc2)CC1)OCc1ccccc1 (stereo not drawn) do in these assays?
CSC inhib: inactive; PP5 inh: inactive; ALR inh: inactive; PP1 inh: inactive; Calb FLC: inactive

Results for Cc1ccc(S(=O)(=O)NCCc2nnc3ccc(SCC(=O)Nc4nc(C)cs4)nn23)cc1 ?
CSC inhib: inactive; PP5 inh: inactive; ALR inh: 98.4; PP1 inh: inactive; Calb FLC: inactive

What do the screens show for `CCc1ccc(NCc2ccc(OC)c(Cn3ccnc3)c2)cc1`?
CSC inhib: inactive; PP5 inh: inactive; ALR inh: 81; PP1 inh: inactive; Calb FLC: inactive

How did CCOc1ccccc1N1CCN(C/C=C/c2ccc(N(C)C)cc2)CC1 do in these assays?
CSC inhib: inactive; PP5 inh: inactive; ALR inh: 98.6; PP1 inh: inactive; Calb FLC: inactive

Results for Cc1cccc(S(=O)(=O)c2c(N)n(/N=C/c3ccccc3)c3nc4ccccc4nc23)c1 ?
CSC inhib: inactive; PP5 inh: inactive; ALR inh: inactive; PP1 inh: inactive; Calb FLC: inactive

How did O=C(O)CC/C(=N\NC(=O)c1ccccc1)c1cccs1 do in these assays?
CSC inhib: inactive; PP5 inh: inactive; ALR inh: inactive; PP1 inh: inactive; Calb FLC: inactive
